Rows were chosen to be rich in hits. Some 9.8% of all compounds tested hit in one or more screens of this group.
HttQ103 aggreg = qHTS Multiplex Assay to Identify Dual Action Probes in a Cell Model of Huntington: Aggregate Formation (GFP); PC12 HttQ103-GFP aggregates, Acumen cytometry, 40 h; Potency, µM (titrated, usually from 46.1 µM), usual class: inhibitors; actives 1.1% (n = 220,000); AID 1688, 2009; further: nearly all actives have a fitted effect of over 60% in size
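Inducible Q103 Huntingtin exon 1–GFP PC12 line, 1500 cells/well in phenol red free DMEM with 5% equine and 5% calf serum. Tebufenozide 100 nM induced expression; compounds titrated; aggregates quantified by cytometry.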
KDM4E inh = qHTS Assay for Inhibitors of Human Jumonji Domain Containing 2E (JMJD2E); Potency, µM (titrated, usually from 57.1 µM), actives largely listed as inhibitors; actives 1.6% (n = 230,000); AID 2147, 2009; JMJD2E catalytic domain, FDH-coupled NADH fluorescence (FDH is formaldehyde dehydrogenase); further: nearly all actives have a fitted effect of over 50% in size
ALDH1A1 inh = qHTS Assay for Inhibitors of Aldehyde Dehydrogenase 1 (ALDH1A1) | actives 7.3% (n = 220,000) | Potency, µM (series often up to 75.3 µM), usual class: inhibitors | Purified ALDH1A1, NADH fluorescence, propionaldehyde substrate | Aldehyde dehydrogenase 1A1 (Homo sapiens), P00352; active means well fitted inhibition curve with a large enough effect, not every such curve was filed as active; inconclusive means small, poorly fitted or top-dose-only effect, or another doubt; inactive means no such curve, though single readings can be large or run the other way
CBFb-RUNX1 inh = qHTS Assay for Compounds Blocking the Interaction Between CBF-beta and RUNX1 for the Treatment of Acute Myeloid Leukemia. Runt-related transcription factor 1 (Homo sapiens) + Core-binding factor subunit beta …. AlphaScreen CBFb-His/RUNX1-biotin binding, biochemical. Potency, µM (titrated, usually from 59.8 µM), hits mostly inhibitors. 230,000 tested, under 10 active
Target sequence (Q01196 whole entry, looked up): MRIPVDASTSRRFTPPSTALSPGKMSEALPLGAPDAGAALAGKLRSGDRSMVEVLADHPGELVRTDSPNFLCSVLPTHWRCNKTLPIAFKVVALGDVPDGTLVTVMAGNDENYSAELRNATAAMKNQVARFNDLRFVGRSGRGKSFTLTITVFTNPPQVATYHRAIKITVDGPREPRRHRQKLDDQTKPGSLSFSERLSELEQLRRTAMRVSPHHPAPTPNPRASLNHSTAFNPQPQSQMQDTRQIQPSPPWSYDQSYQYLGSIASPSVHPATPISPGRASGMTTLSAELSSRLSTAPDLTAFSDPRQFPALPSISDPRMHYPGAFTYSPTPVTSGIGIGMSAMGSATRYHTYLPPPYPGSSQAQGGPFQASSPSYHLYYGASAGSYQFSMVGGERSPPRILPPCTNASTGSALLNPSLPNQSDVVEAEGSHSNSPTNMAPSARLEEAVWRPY
Target sequence (Q13951 whole entry, looked up): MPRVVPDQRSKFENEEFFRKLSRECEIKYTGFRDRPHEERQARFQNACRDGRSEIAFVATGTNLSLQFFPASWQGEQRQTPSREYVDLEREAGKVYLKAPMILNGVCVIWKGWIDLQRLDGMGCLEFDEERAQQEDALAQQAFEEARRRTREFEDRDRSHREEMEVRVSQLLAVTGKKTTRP
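Bead-based AlphaScreen assay; binding partners His-tagged CBF-beta and biotinylated RUNX1 at 30 nM each. Compound exposure 15 min after a 20-min protein preincubation; bead step 90 min; all steps at room temperature.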
HTT cytoprotect = qHTS Multiplex Assay to Identify Dual Action Probes in a Cell Model of Huntington: Cytoprotection (ATP) | PC12 HTT-Q103 induced, cytoprotection, ATP luminescence, 40 h | Potency, µM (top dose mostly 56.4 µM), actives largely listed as activators | actives 0.14% (n = 230,000); further: nearly all actives have a fitted effect of over 45% in size
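ATP quantification (ATPlite) reports survival of PC12 cells in which tebufenozide, 100 nM final, switches on Htt exon 1 with 103 glutamines linked to GFP; compounds are titrated.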
HPGD inh = qHTS Assay for Inhibitors of HPGD (15-Hydroxyprostaglandin Dehydrogenase); purified HPGD, NADH fluorescence kinetic, PGE2 substrate; Potency, µM, actives largely listed as inhibitors; 15-hydroxyprostaglandin dehydrogenase [NAD(+)] (Homo sapiens), P15428; actives 4.3% (n = 150,000); active means well fitted inhibition curve with a large enough effect, not every such curve was filed as active; inconclusive means small, poorly fitted or top-dose-only effect, or another doubt; inactive means no such curve, though single readings can be large or run the other way
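NADH formation kinetics: reaction with 30 uM PGE2 and 1 mM NAD+ (final), 20 nM enzyme, Tris-HCl pH 8 with Tween 20, after 15 min compound preincubation at room temperature. Fluorescence change, last versus first of five reads.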
Numbers stand for hits; - = inactive; ? = inconclusive; . = no result given; [ ] = another dose, or the depositor's remark. Unless noted, the call rests on the fitted dose curve; in most records, active means well fitted curve in the direction sought with a large enough effect; inconclusive means small, poorly fitted or top-dose-only effect, or another doubt; inactive means no such curve, though single readings can be large; an effect the other way counts as inactive or inconclusive.

SMILES | HttQ103 aggreg | KDM4E inh | ALDH1A1 inh | CBFb-RUNX1 inh | HTT cytoprotect | HPGD inh
CC(/C=N/n1c(-c2cc(C)[nH]n2)n[nH]c1=S)=C\c1ccccc1 | - | ? | - | - | -[10 µM] | 10µM
Clc1cccc(-c2nnc3n2CCCCC3)c1 | - | - | - | - | -[10 µM] | .
CCCCCn1c(SCC#N)nc2cc(C(=O)NCC3CCCO3)ccc2c1=O (centres undefined) | - | - | - | - | - | 2.51µM
CCCCC(=O)c1c(O)c2ccccc2oc1=O | ? | - | - | - | - | -
COc1ccc(OC)c(NC(=O)CSc2ncccc2C(=O)O)c1 | - | - | ? | - | -[10 µM] | 13µM
CCCCC(C(=O)O)C(C)CC(=O)NNC(=O)c1ccco1 (centres undefined) | -[9.22 µM] | - | - | - | -[10 µM] | .
CCCCNC(=S)N1CCN(C(c2ccccc2)c2ccccc2)CC1 | ? | - | 28.2µM | - | -[10 µM] | .
Fc1c(F)c(F)c(N/N=C/c2c[nH]c3ccccc23)c(F)c1F | ? | - | 31.6µM | - | -[10 µM] | -
Oc1nc(Nc2ccc(F)cc2)sc1/C=C1\C=Nc2ccccc21 | -[9.22 µM] | - | . | - | -[10 µM] | .
CN1C(=O)CS/C1=N\NC(=O)COc1cccc2cccnc12 | -[9.22 µM] | - | - | - | -[10 µM] | .
Cc1nc(NC(=O)CCl)sc1C(=O)N(C)C | -[9.22 µM] | - | 31.6µM | - | -[10 µM] | .
O=C(NCCc1c[nH]c2ccccc12)C1CCC(Cn2c(=S)[nH]c3ccccc3c2=O)CC1 (centres undefined) | ? | - | - | - | -[10 µM] | -
CCOc1ccccc1/C=N/NC(=O)CSc1n[nH]c(=O)[nH]c1=O | - | - | - | - | - | .
CN1CCN(C2=Cc3ccccc3Sc3cc(F)c(Cl)cc32)CC1 | ? | - | 5.62µM | - | -[10 µM] | 28.2µM
C[C@@H](C(=O)Nc1ccc2ccccc2c1)[C@H]1C[C@]1(C)[C@H](NC(=O)c1cccnc1)c1ccccc1 | ? | - | 11.2µM | -[2.36 µM] | - | -
CCOC(=O)C1=C2NC(=O)c3ccccc3N2C(=O)C1 | - | ? | 25.1µM | - | ? | .
CCc1ccc2c(c1)C(NC(C)=O)C(=O)N2CC (centres undefined) | - | ? | 22µM | - | -[10 µM] | -
COc1ccc(-c2cc(-n3c(C(F)(F)F)nc4ccccc43)n(CCC#N)n2)cc1 | 2.8µM | - | ? | - | - | ?
CCCCNS(=O)(=O)c1ccc(S(=O)(=O)N2CCC3(CC2)OCCO3)cc1 | - | - | ? | - | -[10 µM] | -
CC1CCN(C(=O)/C(=C/c2ccccc2Cl)c2ccccc2)CC1 | - | - | ? | - | - | 11µM
O=C1ON=C(c2ccccc2)/C1=C/c1ccco1 | - | - | ? | ? | . | .
Cc1ccc(Br)cc1S(=O)(=O)N1CCN(c2ccccc2)CC1 | - | - | - | - | -[1.9 µM] | -
COc1ccc(NC(=O)/C(C#N)=C/c2cc(C)n(-c3ccc(N4CCOCC4)c([N+](=O)[O-])c3)c2C)cc1 | - | - | - | - | -[10 µM] | -
Clc1cccc(NCc2nnc3n2CCCCC3)c1 | - | - | - | - | 3.98µM | .
COc1ccc2c(c1)C(C1=C(O)CC(C)(C)CC1=O)C1=C(CC(C)(C)CC1=O)O2 (centres undefined) | - | - | - | - | - | -
SMILES | HttQ103 aggreg | KDM4E inh | ALDH1A1 inh | CBFb-RUNX1 inh | HTT cytoprotect | HPGD inh
Nc1[nH]nc2ncc3cc4ccccc4nc3c12 | -[9.22 µM] | - | - | - | -[10 µM] | .
CCCC(=O)OCCNc1cc(SCCC(=O)OC)c2nonc2c1[N+](=O)[O-] | - | - | 10µM | - | -[10 µM] | 28µM
CCn1c(SCC(=O)c2ccccc2)nc2ccccc2c1=O | -[9.22 µM] | ? | 16µM | - | - | .
COc1ccc(/C=N/NC(=S)SC)cc1OC | - | ? | 10µM | - | -[10 µM] | .
Nc1nnnn1/N=C/c1ccc(N2CCCCC2)c([N+](=O)[O-])c1 | - | - | 0.071µM | - | -[1.9 µM] | -
Clc1ccccc1-c1nn2c(COc3ccccc3)nnc2s1 | ? | ? | 20µM | - | -[0.074 µM] | 28µM

Source: PubChem BioAssay
